Laboratory results taken from PubChem BioAssay (Tox21).
Records with an inconclusive call do not appear. Activity calls are given as the source filed them. Unless noted, calls follow the shape of the dose curve; as a rule, active = well fitted curve in the direction sought with a large enough effect in the repeat runs; inconclusive = weak or mixed curves; inactive = no such curve, though single readings can be large; an effect the other way counts as inactive or inconclusive.

Legend:
[1] = qHTS assay to test for compound auto fluorescence at 535 nm (green) in HEK293 cells (AID 720680)
[2] = qHTS assay to test for compound auto fluorescence at 460 nm (blue) in HEK293 cell free culture (AID 720681)
Summary of the method: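 Blue fluorescence (Ex 405/Em 460 nm, triamterene-equivalent) was read immediately after pin transfer of compound or DMSO into medium (DMEM, 10% FBS) without cells.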

[3] = qHTS assay to test for compound auto fluorescence at 535 nm (green) in HEK293 cell free culture (AID 720682)
Summary of the method: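 Green-channel intensity (Ex/Em 485/535 nm) was recorded from compound-treated wells containing only DMEM with 10% FBS. Fluorescein provided the equivalency standard.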

[4] = qHTS assay to test for compound auto fluorescence at 590 nm (red) in HEK293 cell free culture (AID 720683)
Summary of the method: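 Red-channel autofluorescence of compounds in culture medium (DMEM, 10% FBS), no cells, measured at 540/590 nm. Rose Bengal sodium is the reference fluorophore for equivalence.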

[5] = qHTS assay to test for compound auto fluorescence at 590 nm (red) in HepG2 cell free culture (AID 720684)
Summary of the method: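 No cells present: MEM + 10% FBS only. Compound pinned in, red label read (540/590 nm). Activity = fluorescence equivalent to Rose Bengal sodium.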

[6] = qHTS assay to test for compound auto fluorescence at 460 nm (blue) in HepG2 cell free culture (AID 720685)
Summary of the method: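 Cell-free plates of MEM plus 10% FBS received 23 nL compound or DMSO vehicle; blue-channel (405/460 nm) intensity scored against triamterene as reference fluorophore.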

[7] = qHTS assay to test for compound auto fluorescence at 535 nm (green) in HepG2 cell free culture (AID 720686)
[8] = qHTS assay to test for compound auto fluorescence at 460 nm (blue) in HepG2 cells (AID 720687)
Summary of the method: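 Blue-channel autofluorescence (Ex/Em 405/460 nm, triamterene-equivalent) was measured after 1 hr compound exposure at 37 C, 5% CO2. Cells were HepG2, plated overnight at 37 C in MEM plus 10% FBS.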

[9] = qHTS assay to identify small molecule antagonists of the glucocorticoid receptor (GR) signaling pathway - cell viability counter screen (AID 720693); also: nearly all actives have a fitted effect of over 55% in size
[10] = qHTS assay for identifying genotoxic compounds that show differential cytotoxicity against isogenic chicken DT40 cell lines with known DNA damage response pathways - wild type cell line (AID 743012); also: nearly all actives have a fitted effect of over 60% in size; also: potency is read from the fitted curve at half-maximal effect
Summary of the method: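 300 wt DT40 cells/well; cpd (DMSO) pintool-transferred after ~0.5 h at 37 C/5% CO2; 40 h incubation; CellTiter-Glo added, 30 min RT; luminescence read.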

[11] = qHTS assay for identifying genotoxic compounds that show differential cytotoxicity against isogenic chicken DT40 cell lines with known DNA damage response pathways - Rev3 mutant cell line (AID 743014); also: nearly all actives have a fitted effect of over 55% in size; also: potency is read from the fitted curve at half-maximal effect
[12] = qHTS assay for identifying genotoxic compounds that show differential cytotoxicity against isogenic chicken DT40 cell lines with known DNA damage response pathways - Rad54/Ku70 mutant cell line (AID 743015); also: nearly all actives have a fitted effect of over 60% in size; also: potency is read from the fitted curve at half-maximal effect
[13] = qHTS assay to identify small molecule antagonists of the androgen receptor (AR) signaling pathway - cell viability counter screen (AID 743033; also: nearly all actives have a fitted effect of over 45% in size)
[14] = qHTS assay to identify small molecule antagonists of the androgen receptor (AR) signaling pathway using the MDA cell line - cell viability counter screen (AID 743041; also: nearly all actives have a fitted effect of over 45% in size)
Summary of the method: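 Using the breast carcinoma line MDA-kb2 AR-luc, test chemicals were co-incubated with R1881 for 16 h; CellTiter-Fluor reagent, added at 15.5 h, provided a fluorescence measure of live cells.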

[15] = biological target: Glucocorticoid receptor (Homo sapiens) (UniProt P04150); experiment: qHTS assay to identify small molecule agonists of the glucocorticoid receptor (GR) signaling pathway (AID 720691; active = well fitted activation curve with a large enough effect in the signal ratio in the repeat runs, not every such curve was filed as active; the % refers to the signal ratio)
Glucocorticoid receptor (Homo sapiens), sequence (P04150 whole entry, looked up): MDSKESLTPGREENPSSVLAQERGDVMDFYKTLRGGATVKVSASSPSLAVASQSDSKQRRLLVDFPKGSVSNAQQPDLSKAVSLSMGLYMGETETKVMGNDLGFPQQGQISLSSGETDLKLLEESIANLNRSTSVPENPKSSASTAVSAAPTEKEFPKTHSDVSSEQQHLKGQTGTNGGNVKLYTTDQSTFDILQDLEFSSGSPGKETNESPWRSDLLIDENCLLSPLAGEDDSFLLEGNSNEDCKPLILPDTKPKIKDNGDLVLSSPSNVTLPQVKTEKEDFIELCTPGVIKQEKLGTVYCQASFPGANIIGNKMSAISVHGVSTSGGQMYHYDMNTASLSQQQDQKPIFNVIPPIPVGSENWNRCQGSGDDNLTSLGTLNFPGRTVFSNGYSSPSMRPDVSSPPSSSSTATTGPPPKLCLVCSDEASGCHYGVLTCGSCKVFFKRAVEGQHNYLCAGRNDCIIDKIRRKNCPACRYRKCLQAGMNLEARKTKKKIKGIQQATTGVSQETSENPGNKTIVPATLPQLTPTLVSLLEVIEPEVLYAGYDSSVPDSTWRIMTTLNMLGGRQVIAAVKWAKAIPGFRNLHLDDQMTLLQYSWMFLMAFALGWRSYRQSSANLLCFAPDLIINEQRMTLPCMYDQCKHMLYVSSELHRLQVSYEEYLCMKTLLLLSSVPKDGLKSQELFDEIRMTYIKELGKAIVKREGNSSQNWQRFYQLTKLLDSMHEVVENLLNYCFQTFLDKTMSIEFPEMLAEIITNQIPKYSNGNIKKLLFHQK
Summary of the method: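 A HeLa cervical cancer line expressing GR and a glucocorticoid response element-driven beta-lactamase gene is treated with compounds for 18 h; LiveBLAzer B/G FRET substrate is then applied and fluorescence read.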
% is scaled to controls: 0 for no effect and ±100 for the full control effect.

CC(C)(CO)[C@@H](O)C(=O)NCCC(=O)O
inactive: outcome [1] | outcome [2] | outcome [3] | outcome [4] | outcome [5] | outcome [6] | outcome [7] | outcome [8] | outcome [9] | Potency [10] | Potency [11] | Potency [12] | outcome [13]

CN1CCC[C@@H]1Cc1c[nH]c2ccc(CCS(=O)(=O)c3ccccc3)cc12
active: Potency [10] 26.6 µM | Potency [11] 33.5 µM | Potency [12] 29.8 µM
inactive: outcome [1] | outcome [2] | outcome [3] | outcome [4] | outcome [5] | outcome [6] | outcome [7] | outcome [8] | outcome [9] | outcome [13]

CCCCNc1ccc(C(=O)OCCN(CC)CC)cc1
active: Potency [10] 2.37 µM | Potency [11] 1.68 µM | Potency [12] 2.37 µM
inactive: outcome [1] | outcome [2] | outcome [3] | outcome [4] | outcome [5] | outcome [6] | outcome [7] | outcome [8] | outcome [9] | outcome [13] | Potency [14]

C=Cc1ccccc1
inactive: outcome [1] | outcome [2] | outcome [3] | outcome [4] | outcome [5] | outcome [6] | outcome [7] | outcome [8] | outcome [9] | Potency [10] | Potency [11] | Potency [12] | outcome [13] | Potency [14]

C=O
inactive: outcome [1] | outcome [2] | outcome [3] | outcome [4] | outcome [5] | outcome [6] | outcome [7] | outcome [8] | outcome [9] | Potency [10] | Potency [11] | Potency [12] | outcome [13] | Potency [14]

NC(Cc1ccc(F)cc1)C(=O)O (stereo unspecified)
active: Potency [12] 1.87 µM
inactive: fluorescence, % of fluorescein [1] 0.0426% [at 3.72 µM] | fluorescence, % of fluorescent control [2] -0.189% [at 3.72 µM] | activity change [3] 0.0132% [at 3.72 µM] | fluorescence, % of fluorescent control [4] 0.0018% [at 3.72 µM] | fluorescence, % of Rose Bengal [5] -0.117% [at 3.72 µM] | fluorescence, % of fluorescent control [6] -0.0373% [at 3.72 µM] | fluorescence, % of fluorescein control [7] -0.0064% [at 3.72 µM] | fluorescence, % of fluorescent control [8] -0.0921% [at 3.72 µM] | activation [15] -7.29% [at 6.9 µM] | viability change, negative = cytotoxic [9] -1.1% [at 7.04 µM] | activity change, negative = cytotoxicity [13] -0.148% [at 7.04 µM]

CNCCC(Oc1ccccc1OC)c1ccccc1 (stereo unspecified)
inactive: outcome [1] | outcome [2] | outcome [3] | outcome [4] | outcome [5] | outcome [6] | outcome [7] | outcome [8] | outcome [9] | Potency [11] | Potency [12] | Potency [14]
active: Potency [10] 26.6 µM

CN(CCCN1c2ccccc2CCc2ccccc21)CC(=O)c1ccc(Cl)cc1
inactive: outcome [1] | outcome [2] | outcome [3] | outcome [4] | outcome [5] | outcome [6] | outcome [7] | outcome [8] | Potency [15]
active: Potency [10] 9.44 µM | Potency [11] 13.3 µM | Potency [12] 13.3 µM

CCCCCCCOC(=O)CCC
inactive: outcome [1] | outcome [2] | outcome [3] | outcome [4] | outcome [5] | outcome [6] | outcome [7] | outcome [8] | Potency [15] | outcome [9] | Potency [14]

C[C@@H]1CN(c2c(F)c(N)c3c(=O)c(C(=O)O)cn(C4CC4)c3c2F)C[C@H](C)N1
inactive: outcome [1] | outcome [2] | outcome [3] | outcome [4] | outcome [5] | outcome [6] | outcome [7] | outcome [8] | outcome [9] | Potency [10] | Potency [11] | Potency [12] | outcome [13] | Potency [14]

CCN(O)CC
inactive: outcome [1] | outcome [2] | outcome [3] | outcome [4] | outcome [5] | outcome [6] | outcome [7] | outcome [8] | outcome [9] | Potency [10] | Potency [11] | Potency [12] | outcome [13]

CC(C)(C)c1ccc(OC(=O)c2ccccc2O)cc1
inactive: outcome [1] | outcome [2] | outcome [3] | outcome [4] | outcome [5] | outcome [6] | outcome [7] | outcome [8] | Potency [15] | outcome [9] | outcome [13]

CC(=O)N[C@@H](CC(C)C)C(=O)O
inactive: outcome [1] | outcome [2] | outcome [3] | outcome [4] | outcome [5] | outcome [6] | outcome [7] | outcome [8] | outcome [9] | Potency [10] | Potency [12] | Potency [14]
